Structures are written as SMILES. Inconclusive results are not listed. Unmarked numbers belong to inactive results. The source made the active and inactive calls. Calls come from the whole dose curve; as a rule, active = well fitted curve in the direction sought with a large enough effect; inconclusive = small, poorly fitted or top-dose-only effect, or another doubt; inactive = no such curve, though single readings can be large; an effect the other way counts as inactive or inconclusive.

The subject of experiment [1] is MKL-1. Description: qHTS assay to identify novel small-molecules to repurpose for Merkel cell carcinoma treatment (AID 1296009). Note: nearly all actives have a fitted effect of over 60% in size. The note with it: MCC and control cell lines, CellTiter-Glo viability, 72 h; series mostly up to 46 µM. The essentials:
(§1)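 Cells exposed to NPC (8-point) and MIPE (11-point) compound dilutions for 72 hr at 37 degree celsius; viability read by CellTiter-Glo luminescence, normalized to no-cell and DMSO in-plate controls.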

For experiment [2], the system named is MKL-2. Described as above. The note with it: MCC and control cell lines, CellTiter-Glo viability, 72 h; series mostly up to 46 µM. The essentials:
as §1

Experiment [3] has as its system UISO. The description is as above. The note with it: MCC and control cell lines, CellTiter-Glo viability, 72 h; series mostly up to 46 µM. In short, it runs like this:
as §1

Experiment [4] deals with WaGa. The experiment is described as above. Conditions: MCC and control cell lines, CellTiter-Glo viability, 72 h; series mostly up to 46 µM. In short, it runs like this:
as §1
On the technique in general: ATP-based viability assays read luminescence as a measure of living cells.

Experiment [5] relates to C33A. Description: Primary qHTS to identify gynecologic anti-cancer compounds using libraries of approved drugs and bioactive compounds (AID 1345084). Note: nearly all actives have a fitted effect of over 55% in size. Note: potency is the fitted concentration of half-maximal effect. Conditions: Gynecologic cancer cell panel viability, ATPlite luminescence, 48 h; series mostly up to 57.5 µM. In short, it runs like this: (§2)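 48 h compound exposure at 37 C, 5% CO2; five-point qHTS. ATPlite luminescence readout of cell ATP.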
For orientation: Quantitative high-throughput screening tests each substance at several concentrations.

For experiment [6], the system named is CAOV3. Described as above. The note with it: Gynecologic cancer cell panel viability, ATPlite luminescence, 48 h; series mostly up to 57.5 µM. The essentials: as §2
The subject of experiment [7] is CASKI. The experiment is described as above. The note with it: Gynecologic cancer cell panel viability, ATPlite luminescence, 48 h; series mostly up to 57.5 µM. In short, it runs like this:
as §2

The test system of experiment [8] is Es-2. The experiment is described as above. The note with it: Gynecologic cancer cell panel viability, ATPlite luminescence, 48 h; series mostly up to 57.5 µM. The essentials:
as §2

Experiment [9] relates to HeLa. Described as above. Conditions: Gynecologic cancer cell panel viability, ATPlite luminescence, 48 h; series mostly up to 57.5 µM. In short, it runs like this:
as §2

Experiment [10] relates to Hek293T. The description is as above. The note with it: Gynecologic cancer cell panel viability, ATPlite luminescence, 48 h, control line for the selectivity index; series mostly up to 57.5 µM. The essentials: as §2
In experiment [11] the test system is JEG-3. Described as above. Conditions: Gynecologic cancer cell panel viability, ATPlite luminescence, 48 h; series mostly up to 57.5 µM. The essentials:
as §2

Experiment [12] concerns OV90. Described as above. The note with it: Gynecologic cancer cell panel viability, ATPlite luminescence, 48 h; series mostly up to 57.5 µM. The essentials:
as §2

For experiment [13], the system named is PA-1. Described as above. The note with it: Gynecologic cancer cell panel viability, ATPlite luminescence, 48 h; series mostly up to 57.5 µM. In short, it runs like this: as §2
In experiment [14] the test system is Tov-21-G. Described as above. Conditions: Gynecologic cancer cell panel viability, ATPlite luminescence, 48 h; series mostly up to 57.5 µM. In short, it runs like this:
as §2

For experiment [15], the system named is Tov112D. The experiment is described as above. The note with it: Gynecologic cancer cell panel viability, ATPlite luminescence, 48 h; series mostly up to 57.5 µM. In short, it runs like this: as §2
A short description of experiment [16]: Drug repurposing screens with cells derived from glioblastoma tumor samples (AID 1345199). Note: nearly all actives have a fitted effect of over 40% in size. Note: potency is the fitted concentration of half-maximal effect. Conditions: GBM patient neurospheres viability, ATP luminescence, 48 h. In short, it runs like this: (§3)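 Four patient lines of CD133+ GBM neurospheres were screened at several concentrations; hits were retested in those lines plus three slower-growing GBM lines, using 48-hour treatment and ATP-based viability.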

For experiment [17], the system named is astro. The experiment is described as above. The note with it: viability, ATP luminescence, 48 h; series mostly up to 45.9 µM. In short, it runs like this: as §3
Experiment [18] relates to SKOV3. The experiment can be described thus: Primary qHTS to identify gynecologic anti-cancer compounds using libraries of approved drugs and bioactive compounds (AID 1345084). Note: nearly all actives have a fitted effect of over 55% in size. Note: potency is the fitted concentration of half-maximal effect. Conditions: Gynecologic cancer cell panel viability, ATPlite luminescence, 48 h; series mostly up to 57.5 µM. The essentials: as §2
[19] abbreviates: at 45.9 µM (top of the series), tumour line B.
Setting [20] is: at 45.9 µM (top of the series), tumour line D.
Where [21] appears, read: at 46.1 µM (top of the series), tumour line C.
% is set by controls: 0 for no effect and ±100 for the full control effect.

With `CS(=O)(=O)OCCCCOS(C)(=O)=O`, the Potency entry in experiment [1], in experiment [2], in [3], in [4], in experiment [5] and in [6] was “inactive” in each case. Also, the Potency entry in experiment [7], in [8], in [9], in [10], in [11] and in experiment [12] was “inactive” each time. Also, the Potency entry in [13], in experiment [14], in experiment [15] and in experiment [17] was “inactive” in each case. Further, the activity, negative = cell killing was -4.65% in experiment [16] (setting [19]); -5.18% in [16] (setting [20]); -16.3% in experiment [16] (at 46 µM (top of the series), tumour line A); -0.778% in [16] (setting [21]).
Take `Cc1nccn1CC1CCc2c(c3ccccc3n2C)C1=O` (stereo unspecified): the Potency result in experiment [1], in [2], in [3], in experiment [4], in experiment [5] and in experiment [6] was “inactive” each time. In addition, the Potency result in experiment [7], in experiment [8], in experiment [9], in experiment [10], in experiment [11] and in experiment [12] was “inactive” throughout. Further, the Potency entry in experiment [13], in experiment [18], in experiment [14], in experiment [15] and in experiment [17] was “inactive” throughout.
For `Cc1cc(=O)c2c(O)c3c(O)cc(=O)c4c3c3c(cc(O)c1c23)C(C)(C)C=4O`, the Potency result in experiment [1], in experiment [2], in [3] and in experiment [4] was “inactive” throughout. For the same compound, the Potency in experiment [5] was 3.55 µM (active); in experiment [6], 4.47 µM (active); in experiment [7] it was 2 µM (active); in experiment [8], 3.16 µM (active); in experiment [9] it was 2.24 µM (active); in [10], 2 µM (active). For the same compound, the Potency was 2.82 µM (active) in [13]; 3.55 µM (active) in experiment [18]; 3.16 µM (active) in experiment [14]; 2.24 µM (active) in experiment [15]; 2.51 µM (active) in experiment [17].
In the case of `N=C(N=C(N)N)N1CCOCC1`, the Potency entry in [1], in experiment [2], in experiment [3], in experiment [4], in experiment [5] and in experiment [6] was “inactive” throughout. For the same compound, the Potency entry in experiment [7], in [8], in [9], in experiment [10], in experiment [11] and in [12] was “inactive” throughout. The Potency entry in [13], in [18], in [14], in experiment [15] and in [17] was “inactive” throughout. Moreover, the activity, negative = cell killing was 4.28% in experiment [16] (at 21.2 µM (top of the series), tumour line B) and -14.6% in experiment [16] (at 21.3 µM (top of the series), tumour line A).
Regarding `COc1cc2nc(N3CCN(C(=O)C4CCCO4)CC3)nc(N)c2cc1OC` (stereo unspecified), the Potency entry in experiment [1], in experiment [2], in experiment [3], in experiment [4], in experiment [5] and in [6] was “inactive” each time. Also, the Potency result in [7], in [8], in experiment [9], in [10], in [11] and in experiment [12] was “inactive” in each case. Further, the Potency entry in experiment [14], in experiment [15] and in experiment [17] was “inactive” throughout. Further, the activity, negative = cell killing in experiment [16] (setting [19]) is -11.4%; in [16] (setting [20]) it was -6.51%; in [16] (setting [21]), -17.4%.
In the case of `CC(C)c1ccc2oc3nc(N)c(C(=O)O)cc3c(=O)c2c1`, the Potency result in [1], in experiment [2], in experiment [3] and in experiment [4] was “inactive” throughout. Further, the Potency in experiment [5] is 8.91 µM (active); in experiment [6] it was 6.31 µM (active); in experiment [7], 4.47 µM (active); in [8] it was 7.08 µM (active); in [9], 7.94 µM (active); in experiment [10], 7.08 µM (active). The Potency in [11] is 7.94 µM (active); in experiment [12], 6.31 µM (active); in [13], 5.62 µM (active); in [18] it was 7.08 µM (active); in experiment [14], 5.01 µM (active); in experiment [15], 7.94 µM (active). In experiment [17], the Potency is 1.78 µM (active).

The values are drawn from PubChem BioAssay (NCATS).
